# GDH-TPI counter-1: counter-screen for M. tuberculosis FBA inhibitors: GDH-TPI coupled enzymes; AID 588335; GDH-TPI coupled enzyme counterscreen, NADH absorbance; actives 1.2% (n = 360,000); inhibition, % at 4.8 µM; in the data active = inhibition above about 30%
# CCHF vOTU inh: blocks the CCHF virus ovarian tumor domain protease; CCHFV vOTU protease, Pep-AMC fluorescence; inhibition, % at 11.5 µM; actives 0.55% (n = 370,000); in the data active = inhibition above about 30%
# Mtb FBA inh: inhibits M. tuberculosis FBA enzyme | P9WQA3 | inhibition, % at 1 µM | actives 2.3% (n = 360,000) | AID 588726 | purified M. tuberculosis FBA, fluorescence read-out
# Target sequence (P9WQA3 whole entry, looked up): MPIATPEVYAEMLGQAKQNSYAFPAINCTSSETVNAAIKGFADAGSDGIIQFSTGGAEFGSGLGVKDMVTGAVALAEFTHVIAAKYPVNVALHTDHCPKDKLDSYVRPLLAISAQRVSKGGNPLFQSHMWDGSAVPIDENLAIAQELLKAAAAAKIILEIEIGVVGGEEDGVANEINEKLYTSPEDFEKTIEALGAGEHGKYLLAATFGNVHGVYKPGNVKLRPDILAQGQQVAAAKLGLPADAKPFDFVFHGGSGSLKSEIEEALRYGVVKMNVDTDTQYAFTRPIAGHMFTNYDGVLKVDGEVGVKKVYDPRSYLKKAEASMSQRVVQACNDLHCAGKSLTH
# BH1578 lux ind: inducers of Vibrio cholerae quorum light production without autoinducers. V. cholerae BH1578 lux reporter, luminescence, 6 h. activation, % at 18.7 µM. actives 0.16% (n = 350,000). AID 588436; in the data active = activation mostly above about 9.7%, no sharp cut-off
# Mtb FBA inh conf: confirmation of M. tuberculosis fructose-bisphosphate aldolase inhibitors. shares compounds with Mtb FBA inh. purified M. tuberculosis FBA, fluorescence read-out. inhibition, % at 1 µM. actives 78% (n = 5,600). AID 651616
# GDH-TPI counter-2: GDH-TPI inhibition counter-screen for FBA inhibitors. actives 81% (n = 5,600). inhibition, % at 1 µM. GDH-TPI coupled enzyme counterscreen, fluorescence. AID 652141. shares compounds with Mtb FBA inh; in the data active = inhibition above about 10%
# Hits are given with their value; n = inactive; x = not tested or not shown; + = active, no number. Compounds with a hit are over-represented: about 3.9% of the library has one in this group of screens. Cut-off read from the data, not from the text of the source, unless noted: active = inhibition above about 27%; inactive = the rest.
SMILES,GDH-TPI counter-1,CCHF vOTU inh,Mtb FBA inh,BH1578 lux ind,Mtb FBA inh conf,GDH-TPI counter-2
Nc1ccc2ccccc2c1[N+](=O)[O-],n,n,n,x,x,x
CCOc1ccccc1NC(=O)CCC(=O)Nc1ccc2nc(N3CCN(C)CC3)cc(C)c2c1,n,n,30.9,n,130.4,121.7
CCOc1ccc2ccccc2c1/C=N/NC(=O)c1ccncc1,n,n,n,n,x,x
CC(C)n1c(NCc2cc(Cl)ccc2O)nc2ccccc21,n,n,n,n,x,x
O=C(NCCCN1CCOCC1)c1cc2c(=O)[nH]c3ccccc3c2s1,n,n,88,n,36,24
Cc1cc(NS(=O)(=O)c2ccc(NC(=S)NC(=O)c3ccc(F)cc3)cc2)no1,n,n,n,n,x,x
COc1ccc(CNCCS(=O)(=O)NCc2ccccc2)cc1,n,n,n,n,x,x
CC1=C(C(=O)OC(C)C)C(c2cccnc2)C2=C(CC(C)(C)CC2=O)N1 (stereo not drawn),n,n,79,n,31,38
CN(Cc1cnccn1)C(=O)CC1C(=O)NCCN1Cc1cccc(F)c1 (stereo not drawn),n,n,n,n,x,x
CCCOc1ccc(/C=N/NC(=S)Nc2ccccc2[N+](=O)[O-])c(O)c1,x,n,x,x,x,x
O=C(CS(=O)(=O)c1ccccc1)c1cc2cc(F)ccc2oc1=O,n,x,62,n,n,n
C=CCNC(=O)/C(C#N)=C/c1c(N2CCN(c3cccc(Cl)c3)CC2)nc2c(C)cccn2c1=O,n,n,62,n,199,172
Cc1oc2c(c(C)cc3oc(=O)c(CC(=O)N[C@H](C(=O)O)C(C)C)c(C)c32)c1C,n,n,n,n,x,x
CCCCCOC(=O)Cc1c(O)c2ccccc2[nH]c1=O,n,n,n,n,x,x
Fc1ccccc1/C=N/n1cnnc1,n,n,n,n,x,x
O=C(Nc1ncccn1)c1cc(-c2ccc(F)cc2)nc2ccccc12,n,n,n,n,x,x
Cc1nc(CN(C)Cc2nc(Cc3ccccc3Cl)no2)cs1,n,n,n,n,x,x
COC(=O)c1ccccc1NC=C1C(=O)OC2(CCCCC2)OC1=O,n,n,n,n,x,x
COc1cccc(-c2ccc(C#N)c(=O)[nH]2)c1,n,n,111,n,+,+
Cc1cc(OCC(=O)NCCCn2ccnc2)c2c(C)cc(=O)oc2c1,n,n,78,n,108,74
COc1ccc(OC)c(S(=O)(=O)CC(=O)c2cc3ccccc3oc2=O)c1,x,n,x,x,x,x
Nc1ncnc2nc(-c3ccccc3)[nH]c12,n,n,69,n,n,n
Nc1c(Cl)cc([N+](=O)[O-])cc1Cl,n,n,n,n,x,x
C=C(Br)Cn1c(CCC)nc2ccccc21,n,n,n,n,x,x
CCO[C@H]1OC(C(=O)O)=C[C@@H](c2ccc3c(c2)OCO3)[C@@H]1CCCO,n,n,n,n,x,x
SMILES,GDH-TPI counter-1,CCHF vOTU inh,Mtb FBA inh,BH1578 lux ind,Mtb FBA inh conf,GDH-TPI counter-2
COc1ccc(-c2ccc(C(=O)NCc3ccco3)c3occc23)c(C)c1,n,n,28,n,56,50
Cc1cc(OCC(=O)NCCCN2CCCC2=O)c2c(C)c(C)c(=O)oc2c1,n,n,80,n,+,+
CN(c1ccccc1)S(=O)(=O)c1ccc(C(=O)NCc2ccccc2F)cc1,n,n,n,n,x,x
COc1ccc(C2=NN(Cc3ccccc3)C3C(=O)NC(=O)C23)cc1 (stereo not drawn),n,n,n,n,x,x
c1cc2c(cc1N1CCOCC1)CNCc1cnnn1-2,x,n,n,x,x,x
COc1cc(/C=N/N=C(\N)c2nonc2N)ccc1O,n,n,n,n,x,x
Cc1nn(Cc2ccc(F)cc2)c2sc(C(=O)Nc3ccccc3N3CCOCC3)cc12,n,n,n,n,x,x
Cc1cc(=O)oc2cc(OCC(=O)NCCCN3CCCC3=O)ccc12,n,n,n,n,x,x
Cc1ccc2[nH]c3c(=O)n(CCN4CCNCC4)cnc3c2c1,n,n,n,n,x,x
COc1ccc(NCc2cc(=O)oc3cc(NC(C)=O)ccc23)cc1,n,n,73,n,121,88
COc1ccccc1CCNC(=O)c1ccccc1SCC(=O)N1CCCC1,n,n,n,n,x,x
